Measured values as given in PubChem BioAssay (NCATS).
A number with no mark means an inactive call. Records with an inconclusive call do not appear. Where a call stands in place of a potency, no number is given. The source made the active and inactive calls. Unless noted, calls follow the shape of the dose curve; as a rule, active = well fitted curve in the direction sought with a large enough effect; inconclusive = small, poorly fitted or top-dose-only effect, or another doubt; inactive = no such curve, though single readings can be large; an effect the other way counts as inactive or inconclusive.

What was measured:
[1] = molecular target: Cytochrome P450 3A4 (Homo sapiens) (UniProt P08684); assay: qHTS Assay for Inhibitors and Substrates of Cytochrome P450 3A4 (AID 884); also: nearly all actives have a fitted effect of over 50% in size; also: potency is read from the fitted curve at half-maximal effect
Cytochrome P450 3A4 (Homo sapiens), sequence (P08684 whole entry, looked up): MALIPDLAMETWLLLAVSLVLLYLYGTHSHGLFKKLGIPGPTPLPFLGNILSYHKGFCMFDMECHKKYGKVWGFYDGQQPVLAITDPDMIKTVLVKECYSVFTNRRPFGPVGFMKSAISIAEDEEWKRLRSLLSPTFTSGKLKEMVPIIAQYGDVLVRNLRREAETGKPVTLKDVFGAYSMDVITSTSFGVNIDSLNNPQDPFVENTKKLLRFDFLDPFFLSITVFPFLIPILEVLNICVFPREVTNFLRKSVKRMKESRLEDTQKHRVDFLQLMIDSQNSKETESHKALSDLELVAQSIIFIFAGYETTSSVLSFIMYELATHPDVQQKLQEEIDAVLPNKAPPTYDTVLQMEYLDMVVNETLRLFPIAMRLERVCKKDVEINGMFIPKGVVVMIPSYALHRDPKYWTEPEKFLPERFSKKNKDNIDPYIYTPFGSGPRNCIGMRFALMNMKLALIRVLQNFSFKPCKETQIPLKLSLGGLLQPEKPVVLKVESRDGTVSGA
How it was run: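 Luminescent readout of luciferin produced by CYP3A4 (20 nM) dealkylation of Luciferin-PPXE, 25 uM (its KM). NADPH-driven reaction ran 60 min at RT after 10 min compound preincubation; data scaled to 57 uM ketoconazole as 100% inhibition.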

[2] = Confirmation and Secondary Assay for Modulators of Hemoglobin Beta Chain Splicing at IVS2 654 locus (AID 910);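 also: HeLa cells stably carrying EGFP split by mutant beta-globin IVS2-654 intron; per-well total GFP intensity by laser scanning cytometry after 2-day treatment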;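 also: potency is read from the fitted curve at half-maximal effect; potency of activators that raise GFP signal by restoring correct splicing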
How it was run: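 Readout: per-well total peak green fluorescence (488 nm ex, 500–520 nm em) from objects 5–250 µm, reflecting correct splicing of an EGFP-654 reporter. Compounds were applied for 2 days at 37 °C to overnight-plated HeLa EGFP-654 cells; controls were DMSO and 500 nM IVS2-654 PNA.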

[3] = Confirmation and Secondary Assay for Modulators of Hemoglobin Beta Chain Splicing at IVS2 705 locus (AID 930);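 also: GFP fluorescence per well restored by corrected splicing of the IVS2-705 intron in EGFP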; also: potency is read from the fitted curve at half-maximal effect;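 as to activation: HeLa cells stably expressing the EGFP-705 splicing reporter; series mostly up to about 46 µM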
How it was run: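 First, HeLa EGFP-705 cells are seeded at 500/well in Optimem with 2% FCS and left overnight. Next, compound or DMSO is added for 2 days. Finally wells are laser-scanned and total peak GFP intensity scored.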

[4] = molecular target: Cytochrome P450 3A4 (Homo sapiens) (UniProt P08684); assay: qHTS Assay for Activators of Cytochrome P450 3A4 (AID 885); also: nearly all actives have a fitted effect of over 65% in size; also: potency is read from the fitted curve at half-maximal effect
How it was run: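 CYP3A4 activity: Luciferin-PPXE O-dealkylation, 25uM substrate, 200mM KPO4, RT throughout. Read-out is luciferase luminescence; higher values reflect activation.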

[5] = Cell Viability - LYMP2-001 (AID 921);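 also: cells exposed to compound for 24 h at 37 °C; nearly all actives have a fitted effect of over 70% in size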; also: potency is read from the fitted curve at half-maximal effect
How it was run: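 Steps: seed 2500 lymphoblastoid cells/well; 5 hr, 37 C; add compound; 24 hr, 37 C; CellTiter-Glo reagent, 30 min room temperature; read luminescence. Concentration-response modeled by Hill equation for AC50.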

[6] = molecular target: Guanine nucleotide-binding protein G(i) subunit alpha-1 (Homo sapiens) (UniProt P63096); assay: qHTS Assay for Inhibitors of RGS12 GoLoco Motif Activity (Green Fluorophore) (AID 879);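 also: negative values mean loss of peptide binding seen as reduced polarization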
Guanine nucleotide-binding protein G(i) subunit alpha-1 (Homo sapiens), sequence (P63096 whole entry, looked up): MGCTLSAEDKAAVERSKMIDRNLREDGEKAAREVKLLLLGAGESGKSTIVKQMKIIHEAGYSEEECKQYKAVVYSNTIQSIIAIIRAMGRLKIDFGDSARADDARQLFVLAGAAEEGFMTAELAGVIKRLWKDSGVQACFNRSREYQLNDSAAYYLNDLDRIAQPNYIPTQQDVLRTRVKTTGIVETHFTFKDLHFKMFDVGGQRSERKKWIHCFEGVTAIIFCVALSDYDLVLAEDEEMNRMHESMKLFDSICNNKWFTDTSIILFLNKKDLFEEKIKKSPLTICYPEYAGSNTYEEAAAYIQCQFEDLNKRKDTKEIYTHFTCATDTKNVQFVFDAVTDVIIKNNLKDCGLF
How it was run: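 A drop in FITC polarization marked displacement of the FITC-tagged RGS12 GoLoco peptide (10 nM) from Gαi1 (50 nM). Compounds were incubated 10 min at room temperature in Tris pH 7.5 buffer containing 150 mM NaCl, 0.1 mM GDP and 0.05% NP40; unlabeled peptide titration served as control.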

[7] = molecular target: Cytochrome P450 2C9 (Homo sapiens) (UniProt P11712); assay: qHTS Assay for Inhibitors and Substrates of Cytochrome P450 2C9 (AID 883); also: potency is read from the fitted curve at half-maximal effect; nearly all actives have a fitted effect of over 60% in size
Cytochrome P450 2C9 (Homo sapiens), sequence (P11712 whole entry, looked up): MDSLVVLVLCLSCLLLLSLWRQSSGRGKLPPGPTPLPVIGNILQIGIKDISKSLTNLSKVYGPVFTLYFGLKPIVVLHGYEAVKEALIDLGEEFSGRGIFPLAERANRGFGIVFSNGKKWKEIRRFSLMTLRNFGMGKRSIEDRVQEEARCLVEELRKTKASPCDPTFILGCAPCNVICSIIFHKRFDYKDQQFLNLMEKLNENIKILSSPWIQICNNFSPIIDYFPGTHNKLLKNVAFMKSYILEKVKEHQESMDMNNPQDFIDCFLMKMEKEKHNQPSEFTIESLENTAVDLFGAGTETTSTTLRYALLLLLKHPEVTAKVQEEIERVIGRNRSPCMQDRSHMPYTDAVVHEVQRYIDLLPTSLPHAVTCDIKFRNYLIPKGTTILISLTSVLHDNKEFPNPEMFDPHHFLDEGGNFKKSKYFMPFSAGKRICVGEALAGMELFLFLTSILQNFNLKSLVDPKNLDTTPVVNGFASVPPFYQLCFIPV
How it was run: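 Luminescent read-out of deoxyluciferin hydroxylation, normalized to 57uM sulphaphenazole (AC100). Reaction: 10nM enzyme, 100uM Luciferin-H (equal to KM), 25mM KPO4, 10 min compound preincubation, then 60 min with NADPH regeneration, both at 37C.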

[8] = qHTS Assay for Identification of Small Molecule Agonists for Hypoxia Response Element Signaling Pathway (AID 914; active = well fitted activation curve with a large enough effect in the signal ratio, with a control signal flat, not every such curve was filed as active; the % refers to the signal ratio); details: ME-180 (cervical carcinoma) HRE-bla reporter, beta-lactamase ratio, CoCl2, 17 h; hits give high values
Source text: NIH Molecular Libraries Screening Centers Network [MLSCN]
NIH Chemical Genomics Center [NCGC]
Hypoxia-inducible factor-1 (HIF-1) is the major hypoxia-regulated transcription factor that controls cellular responses to low oxygen concentration. HIF-1 is composed of two subunits: hypoxia responsive HIF-1 alpha and constitutively expressed HIF-1 beta, which is also known as aryl hydrocarbon receptor nuclear translocator. During hypoxic conditions, HIF-1 alpha heterodimerizes with HIF-1 beta and translocates into the nucleus where the HIF-1 complex binds to the hypoxia-response element (HRE) and activates expression of target genes such as VEGF (vascular endothelial growth factor). […]
Using a beta-lactamase reporter-gene under control of the hypoxia response element, a cell-based assay [CellSensor(TM) HRE-bla ME-180 developed by Invitrogen Corp.] was used to measure hypoxia-induced signaling. Library compounds were measured for their ability to positively modulate the action of EC50 CoCl2 on reporter gene activity. […]
2500 cells/5uL in Opti-MEM medium containing 0.5% dialyzed FBS, 0.1 mM NEAA, 1 mM sodium pyruvate and 10 mM HEPES was dispensed into 1536-well plates and cells were cultured at 37 degrees Celsius overnight. […] After incubated at room temperature for 2.5 hours the plates were measured on an EnVision plate reader at Excitation 405nm, Emission1=460nm and Emission 2=530nm. […]

[9] = molecular target: Cytochrome P450 2D6 (Homo sapiens) (UniProt P10635); assay: qHTS Assay for Inhibitors and Substrates of Cytochrome P450 2D6 (AID 891); also: potency is read from the fitted curve at half-maximal effect; nearly all actives have a fitted effect of over 60% in size
Cytochrome P450 2D6 (Homo sapiens), sequence (P10635 whole entry, looked up): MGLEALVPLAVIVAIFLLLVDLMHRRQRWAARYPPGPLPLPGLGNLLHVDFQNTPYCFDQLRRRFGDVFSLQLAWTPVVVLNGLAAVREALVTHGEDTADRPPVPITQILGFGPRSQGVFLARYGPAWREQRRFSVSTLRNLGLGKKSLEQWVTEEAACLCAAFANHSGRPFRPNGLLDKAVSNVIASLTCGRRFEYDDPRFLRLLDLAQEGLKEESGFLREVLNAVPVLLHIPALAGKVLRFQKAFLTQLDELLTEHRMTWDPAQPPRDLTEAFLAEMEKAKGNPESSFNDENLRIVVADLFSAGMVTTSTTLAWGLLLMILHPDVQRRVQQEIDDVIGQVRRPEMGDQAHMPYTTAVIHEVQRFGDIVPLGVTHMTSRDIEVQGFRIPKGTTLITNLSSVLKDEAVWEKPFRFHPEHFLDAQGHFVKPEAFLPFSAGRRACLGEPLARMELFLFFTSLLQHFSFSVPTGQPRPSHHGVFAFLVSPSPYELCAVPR
How it was run: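 Luminescent read-out of luciferin formed by 5 nM human CYP2D6 demethylating 30 uM Luciferin-ME EGE (Km level) over 60 min at room temperature after NADPH regeneration addition. Data normalized to full inhibition by 1.43 uM quinidine.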

## COc1cc(S(C)=O)ccc1-c1nc2ncccc2[nH]1 (configuration not stated)
[1]
  Potency: inactive
[2]
  Potency: inactive
[3]
  Potency: inactive

## C=C1C(CCl)(CCl)C2(Cl)C(Cl)C(Cl)C1(Cl)C2(Cl)Cl (configuration not stated)
[1]
  Potency: 5.01 µM (active)
[4]
  Potency: inactive
[5]
  Potency: 39.8 µM (active)

## O=C(O)[C@H]1CN(C/C=C/P(=O)(O)O)CCN1
[1]
  Potency: inactive

## CC1CCCC(C)N1NC(=O)c1ccc(Cl)c(S(N)(=O)=O)c1 (configuration not stated)
[1]
  Potency: inactive
[2]
  Potency: inactive
[3]
  Potency: inactive

## NCC(O)CC(=O)O (configuration not stated)
[1]
  Potency: inactive
[2]
  Potency: inactive
[3]
  Potency: inactive

## CC(C)O
[1]
  Potency: inactive
[5]
  Potency: inactive

## OCl
[1]
  Potency: inactive
[5]
  Potency: inactive

## C=CC(C)(O)CC/C=C(\C)CCC=C(C)C (configuration not stated)
[1]
  Potency: inactive
[2]
  Potency: inactive
[3]
  Potency: inactive

## Nc1nccs1
[1]
  Potency: inactive
[2]
  Potency: inactive
[5]
  Potency: inactive
[3]
  Potency: inactive

## CC(=O)Oc1cccc2c1C(=O)c1c(OC(C)=O)cc(C(=O)O)cc1C2=O
[1]
  Potency: inactive
[2]
  Potency: inactive
[3]
  Potency: inactive

## CC(=O)[C@H]1CC[C@H]2[C@@H]3C=CC4=CC(=O)CC[C@@]4(C)[C@H]3CC[C@]12C
[1]
  Potency: inactive
[4]
  Potency: 7.94 µM (active)

## C[C@@](Cc1ccc(O)c(O)c1)(NN)C(=O)O
[6]
  outcome: inactive
[4]
  Potency: inactive

## CCCCO
[1]
  Potency: inactive
[5]
  Potency: inactive

## CC/C=C\C/C=C\C/C=C\CCCCCCCC(=O)O
[1]
  Potency: 15.8 µM (active)
[4]
  Potency: inactive

## Nc1ncnc2c1ncn2[C@H]1CC[C@@H](CO)O1
[1]
  Potency: inactive
[2]
  Potency: inactive
[5]
  Potency: inactive
[3]
  Potency: inactive

## CC(=O)N=c1sc(S(N)(=O)=O)nn1C
[1]
  Potency: inactive
[2]
  Potency: inactive
[3]
  Potency: inactive

## O=C(O)[C@H]1C(=CCO)O[C@H]2CC(=O)N12
[1]
  Potency: inactive
[2]
  Potency: inactive
[3]
  Potency: inactive

## O=C(O)Cc1cc(I)c(Oc2ccc(O)c(I)c2)c(I)c1
[7]
  Potency: 5.01 µM (active)

## OC[C@H]1O[C@@H]2O[C@H]3[C@H](O)[C@@H](O)[C@@H](O[C@H]4[C@H](O)[C@@H](O)[C@@H](O[C@H]5[C@H](O)[C@@H](O)[C@@H](O[C@H]6[C@H](O)[C@@H](O)[C@@H](O[C@H]7[C@H](O)[C@@H](O)[C@@H](O[C@H]1[C@H](O)[C@H]2O)O[C@@H]7CO)O[C@@H]6CO)O[C@@H]5CO)O[C@@H]4CO)O[C@@H]3CO
[1]
  Potency: inactive
[5]
  Potency: inactive

## CC1=CC(=O)NS(=O)(=O)O1
[1]
  Potency: inactive
[5]
  Potency: inactive

## Cc1cccc(C)c1NC(=O)C1CCCCN1C (configuration not stated)
[4]
  Potency: inactive
[2]
  Potency: inactive
[8]
  activation: 5.97%
[3]
  Potency: inactive

## O=c1n(CC2CO2)c(=O)n(CC2CO2)c(=O)n1CC1CO1 (configuration not stated)
[1]
  Potency: inactive
[5]
  Potency: 31.6 µM (active)

## CCCOc1cc(N)ccc1C(=O)OCCN(CC)CC
[9]
  Potency: 2 µM (active)

## O=C(O)CCC(=O)c1ccc(-c2ccccc2)cc1
[2]
  Potency: inactive
[3]
  Potency: inactive

## c1ccc2ccccc2c1
[1]
  Potency: inactive
[5]
  Potency: inactive

## [O-][N+](=Nc1ccccc1)c1ccccc1
[1]
  Potency: inactive
[5]
  Potency: inactive

## C/C=C/C=C/C(=O)O
[1]
  Potency: inactive
[5]
  Potency: inactive

## OB(O)O
[1]
  Potency: inactive
[5]
  Potency: inactive

## CO/N=C(/C(=O)N[C@@H]1C(=O)N2C(C(=O)O)=C(COC(N)=O)CS[C@H]12)c1ccco1
[1]
  Potency: inactive
[5]
  Potency: inactive

## C[C@H](CCC(=O)O)[C@H]1CC[C@H]2[C@@H]3[C@H](O)C[C@@H]4C[C@H](O)CC[C@]4(C)[C@H]3C[C@H](O)[C@]12C
[5]
  Potency: inactive

## CC[C@H]1OC(=O)[C@H](C)[C@@H](O[C@H]2C[C@@](C)(OC)[C@@H](O)[C@H](C)O2)[C@H](C)[C@@H](O[C@@H]2O[C@H](C)C[C@H](N(C)C)[C@H]2O)[C@](C)(O)C[C@@H](C)CN(C)[C@H](C)[C@@H](O)[C@]1(C)O
[5]
  Potency: inactive

## CCCc1nc(C(C)(C)O)c(C(=O)OCc2oc(=O)oc2C)n1Cc1ccc(-c2ccccc2-c2nn[nH]n2)cc1
[4]
  Potency: inactive
[2]
  Potency: inactive
[3]
  Potency: inactive

## CC(C)(C)CC(C)(C)c1ccc(OCCO)cc1
[4]
  Potency: inactive

## COC(=O)c1ccccc1O
[1]
  Potency: inactive
[5]
  Potency: inactive

## OCc1ccccc1
[1]
  Potency: inactive
[5]
  Potency: inactive

## NCCN
[1]
  Potency: inactive
[5]
  Potency: inactive

## C[C@H](CCC(=O)O)[C@H]1CC[C@H]2[C@@H]3CC[C@@H]4C[C@H](O)CC[C@]4(C)[C@H]3C[C@H](O)[C@]12C
[5]
  Potency: inactive

## O=C(CCCCCCCCCCCCC1CCCC1)Nc1ccc(S(=O)(=O)c2ccc(NC(=O)CCCCCCCCCCCCC3CCCC3)cc2)cc1
[4]
  Potency: inactive
[2]
  Potency: inactive
[3]
  Potency: inactive

## CC(C)c1nc(N(C)S(C)(=O)=O)nc(-c2ccc(F)cc2)c1/C=C/C(O)CC(O)CC(=O)O (configuration not stated)
[4]
  Potency: inactive
[2]
  Potency: inactive
[3]
  Potency: inactive

## CCOC(=O)C1=C(COCCN)NC(C)=C(C(=O)OC)C1c1ccccc1Cl (configuration not stated)
[2]
  Potency: inactive
[3]
  Potency: inactive

## Nc1ccc(N=Nc2ccccc2)c(N)n1
[4]
  Potency: inactive
[2]
  Potency: 15.8 µM (active)
[5]
  Potency: inactive
[3]
  Potency: 20 µM (active)

## CC[C@H]1OC(=O)[C@H](C)[C@@H](O[C@H]2C[C@@](C)(OC)[C@@H](O)[C@H](C)O2)C(C)[C@@H](O[C@@H]2O[C@H](C)C[C@H](N(C)C)[C@@H]2O)[C@](C)(OC)C[C@@H](C)C(=O)[C@H](C)[C@@H](O)[C@]1(C)O (some centres not stated)
[2]
  Potency: inactive
[3]
  Potency: inactive

## CO
[1]
  Potency: inactive
[5]
  Potency: inactive

## CCOC(C)OCC
[1]
  Potency: inactive
[5]
  Potency: inactive

## Oc1cccc(O)c1O
[1]
  Potency: inactive
[5]
  Potency: inactive

## Cc1ccc(S(=O)(=O)O)cc1C
[1]
  Potency: inactive
[5]
  Potency: inactive

## O=C1c2ccccc2C(=O)c2c1ccc(O)c2O
[4]
  Potency: inactive
[2]
  Potency: inactive
[3]
  Potency: inactive

## CCCCC
[1]
  Potency: inactive
[5]
  Potency: inactive

## CCSc1ccc2c(c1)N(CCCN1CCN(C)CC1)c1ccccc1S2
[4]
  Potency: inactive
[9]
  Potency: 2.51 µM (active)

## CN1CCc2c(c3ccccc3n2Cc2ccccc2)C1
[9]
  Potency: 3.16 µM (active)
[2]
  Potency: inactive
[3]
  Potency: inactive

## Oc1ccc(/C=C/c2cc(O)cc(O)c2)cc1
[5]
  Potency: inactive

## CC1=CCC2CC1C2(C)C (configuration not stated)
[1]
  Potency: inactive
[5]
  Potency: inactive
